Eight molecules from PubChem BioAssay AID624305 (National Center for Advancing Translational Sciences (NCATS), 2012) can be followed below.

Results filed as inconclusive are left out. Activity calls are given as the source filed them. The call rests on the fitted dose curve; in most records, active means well fitted activation curve with a large enough effect; inconclusive means small, poorly fitted or top-dose-only effect; inactive means no such curve, though single readings can be large or run the other way.

This experiment is described as follows: qHTS assay for re-activators of p53 using a Luc reporter: Hit Validation. Further: nearly all actives have a fitted effect of over 75% in size. In outline: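 H1299 (p53-null) cells stably carrying p53-A138V and a BP100-luciferase reporter, 1000 cells/well, treated 24 h at 37 deg C. Compounds at several concentrations, 1:5 dilution; nocodazole control; luminescence read after 10 min with detection reagent.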
Potency means the concentration at half of the fitted maximal effect.

`COc1ccc(CCNC(=O)/C=C/c2ccc(S(=O)(=O)N3CCOCC3)cc2)cc1`: the Potency result was “inactive”.

Regarding `Clc1ccc(-c2nnc(N3CCCC3)nn2)cc1`, the Potency is 0.731 µM (active).

As to `Cc1ccc(-c2nnc(N(C)C(=O)C3CCCO3)s2)cn1` (stereo not drawn), the Potency entry was “inactive”.

`C=CCn1c(C)cc(C(=O)COC(=O)c2ccc(N)c([N+](=O)[O-])c2)c1C`: the Potency is 0.411 µM (active).

For `CCCC(=O)NC(c1cccs1)c1cc([N+](=O)[O-])c2cccnc2c1O` (stereo not drawn), the Potency result is “inactive”.

Turning to `CCOc1ccc(OCc2cccc(C(=O)N3CCCC3)c2)cc1`, the Potency is 0.517 µM (active).

Turning to `O=C1CC(c2ccc3c(c2)OCCO3)Oc2ccc([N+](=O)[O-])cc21` (stereo not drawn), the Potency is 2.59 µM (active).

For `Cc1c(C(=O)N2CCc3ccccc32)oc2c1C(=O)CC(C)(C)C2`, the Potency is 4.11 µM (active).
